Compound activity: PubChem, several laboratories
Lmaj promast – Leishmania major promastigote growth inhibition; inhibition, % at 10 µM; 9% of 200,000 active; Leishmania major promastigotes, resazurin fluorescence viability; in the data active = inhibition above about 50%;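 note: promastigotes grown with compound for 44 hours at 28 °C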
m-calpain inh – inhibitors of pig calpain II. inhibition, % at 16 µM. 0.37% of 220,000 active. purified calpain II, fluorogenic peptide substrate, 30 min;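 active = inhibition above about 50%, limit read from the data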
Cl transport mod – modulates chloride dependent transport by human KCC2 | Q9H2X9 | B-score of Tl+ flux slope (higher = more flux/activation; lower = inhibition) at 10 µM | KCC2 cells, thallium flux FluoZin-2 fluorescence | 2.2% of 190,000 active;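 active = thallium flux slope and its plate-corrected score both differing from the plate sample mean at a set confidence after two filtering rounds, in either direction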;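 note: slope of fluorescence scaled to starting intensity during 10 to 20 s after thallium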
Target sequence (Q9H2X9 whole entry, looked up): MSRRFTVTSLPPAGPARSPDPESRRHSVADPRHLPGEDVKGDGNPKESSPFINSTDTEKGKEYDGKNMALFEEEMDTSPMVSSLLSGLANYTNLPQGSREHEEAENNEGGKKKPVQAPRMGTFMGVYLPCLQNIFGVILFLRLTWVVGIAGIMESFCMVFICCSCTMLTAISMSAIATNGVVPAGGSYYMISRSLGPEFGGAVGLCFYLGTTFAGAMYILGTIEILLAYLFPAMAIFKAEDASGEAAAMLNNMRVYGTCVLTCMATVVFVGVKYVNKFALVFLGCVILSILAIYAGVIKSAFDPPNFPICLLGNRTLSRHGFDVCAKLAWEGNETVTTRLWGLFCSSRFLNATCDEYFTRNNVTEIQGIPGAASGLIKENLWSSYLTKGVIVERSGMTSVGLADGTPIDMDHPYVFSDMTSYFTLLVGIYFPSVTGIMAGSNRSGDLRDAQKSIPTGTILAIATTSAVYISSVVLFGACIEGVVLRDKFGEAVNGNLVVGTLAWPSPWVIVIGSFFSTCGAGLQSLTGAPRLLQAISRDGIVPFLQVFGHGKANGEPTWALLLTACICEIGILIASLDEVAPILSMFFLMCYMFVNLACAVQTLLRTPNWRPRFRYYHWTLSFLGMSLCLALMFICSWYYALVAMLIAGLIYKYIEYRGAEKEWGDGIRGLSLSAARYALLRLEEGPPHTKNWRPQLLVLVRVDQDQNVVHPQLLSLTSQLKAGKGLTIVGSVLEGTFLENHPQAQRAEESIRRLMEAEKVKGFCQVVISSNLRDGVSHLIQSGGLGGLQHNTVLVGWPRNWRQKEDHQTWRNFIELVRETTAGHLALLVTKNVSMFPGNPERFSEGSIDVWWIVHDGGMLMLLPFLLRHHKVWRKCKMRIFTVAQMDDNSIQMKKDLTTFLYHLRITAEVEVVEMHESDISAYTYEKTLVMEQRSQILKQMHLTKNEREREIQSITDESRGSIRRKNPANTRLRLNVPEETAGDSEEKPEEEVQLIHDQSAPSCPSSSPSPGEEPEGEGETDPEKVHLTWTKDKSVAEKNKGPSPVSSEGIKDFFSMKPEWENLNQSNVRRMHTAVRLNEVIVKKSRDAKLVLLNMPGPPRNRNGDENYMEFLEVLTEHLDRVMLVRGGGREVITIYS
ROMK mod – human ROMK K+ channel modulation, primary screen | P48048 | Tet-inducible ROMK, thallium flux fluorescence; actives lie on both sides | B-score at 10 µM | 2% of 130,000 active;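 active = signal ratio slope over the read window, or its plate-corrected B-score, at least 3 SD from the plate mean, either direction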;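 note: B-score of the F/F0 ratio slope over 7 to 12 s after thallium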
WT yeast gro inh – growth inhibition of WT yeast, mitochondrial fusion screen; mitochondrial fusion phenotypic screen, WT strain; inhibition, % at 10 µM; 2.1% of 190,000 active; AID 1362; in the data active = inhibition above about 58%; tested in S. cerevisiae
An asterisk follows results filed as active; · = no result shown. Hits are enriched below; roughly 12% of the tested compounds scored in any of these assays.

SMILES	Lmaj promast	m-calpain inh	Cl transport mod	ROMK mod	WT yeast gro inh
O=C(N/N=C/c1cccs1)c1cc(-c2ccc3ccccc3c2)n[nH]1	0	-14	·	·	32
COc1ccc(C(=O)NCc2ccccc2)cc1S(=O)(=O)N1CCCc2ccccc21	61*	15	-3.9	-1.9	4
CCOC(=O)c1ccc(-n2c(CN3CCC(O)CC3)nc3ccc([N+](=O)[O-])cc3c2=O)cc1	16	-47	1.5	-0.4	14
CCOCCCNC(=O)C1CCC(CNS(=O)(=O)c2ccc(Cl)cc2)CC1 (stereo not given)	-6	54*	·	0.057	3
CC(C)(C)NC(=O)Cn1c(=O)oc2cc(S(=O)(=O)N3CCc4ccccc43)ccc21	98*	-16	0.37	·	-9
COc1ccc(Nc2cnn(-c3nc4ccccc4s3)c(=O)c2Cl)cc1	51*	11	1.2	0.27	77
CCN1CCN(Cc2ccc(OCc3ccccc3)cc2)CC1	92*	-16	·	·	8
Nc1nnc(SCC(=O)c2ccc([N+](=O)[O-])cc2)s1	84*	-16	0.2	-0.041	0
CC(=O)Nc1ccc(C(=O)NNC(=O)Cc2ccccc2)cc1	-3	-13	0.34	0.56	-6
COc1ccc(N=C2SC(C(=O)N3CCN(c4ccc([N+](=O)[O-])cc4)CC3)CC(=O)N2C)cc1 (stereo not given)	52*	-49	-0.1	0.35	2
O=C(CCn1cnc2ccccc2c1=O)Nc1nc(-c2ccc(Br)cc2)cs1	-6	28	0.24	·	4
CN(Cc1ccccc1)C(=O)c1cccc(NC(=O)c2ccco2)c1	100*	-8	-1	-0.069	15
Cc1ccc(C(C[N+](=O)[O-])c2c(N)n(C)c(=O)n(C)c2=O)cc1 (stereo not given)	·	-7	1	-1.7	·
CCN(CC)S(=O)(=O)c1cccc(-c2nnc(SCc3nnc(-c4cccs4)o3)n2N)c1	-2	-23	-2.2	·	5
CCc1ccccc1NC1=NCC(=O)N1C1CCCC1	7	-2	-0.5	-0.11	2
COC(=O)c1ccc(CO/N=C/c2ccc(OC)cc2)o1	1	-19	-0.048	·	24
O=C(c1cc([N+](=O)[O-])ccc1Cl)N1CCN(c2ccccn2)CC1	2	-20	0.052	·	9
O=[N+]([O-])c1nn(-c2ccc3c(c2)OCCO3)n(O)c1=NC1CCN(Cc2ccccc2)CC1	76*	9	-2	0.26	-4
O=C(O)c1ccccc1C(=O)N1CC=C(c2ccccc2)CC1	90*	-7	·	·	2
NC(=O)C1(N2CCCCC2)CCN(C(=S)NC2CCCC2)CC1	1	5	0.74	0.26	0
Cc1ccc(C)c(N2CCN(C(=O)C(Cc3ccccc3)n3cccc3)CC2)c1 (stereo not given)	22	18	0.66	·	62*
O=C(Nc1nc2ccc(Cl)cc2s1)[C@@H]1CCCN1C(=O)c1cccs1	-9	-8	-0.32	-0.26	27
CCOC(=O)c1ccc(NC(=O)c2cn(CCC#N)nc2-c2ccc3c(c2)OCCO3)cc1	68*	-6	0.4	-0.053	-17
CC1CCN(c2[nH]c(=S)c(C#N)c3c2CCCC3)CC1	100*	-7	-0.029	·	5
COc1cc(C2C(Oc3ccccc3C)C(=O)N2Cc2ccc(F)cc2)cc(OC)c1OC (stereo not given)	99*	-2	-0.75	·	4
SMILES	Lmaj promast	m-calpain inh	Cl transport mod	ROMK mod	WT yeast gro inh
Cc1ccc(S(=O)(=O)N(Cc2ccccc2)Cc2ccco2)cc1	88*	26	-0.19	·	76*
O=C(O)CC1(CC(=O)Nc2ccc3sccc3c2)CCCCC1	·	-1	-0.038	·	·
Fc1ccc(N2CN(Cc3cccnc3)CNC2=S)cc1	·	13	0.58	·	·
COc1ccc(-n2c(Cn3c(=O)sc4ccccc43)nnc2SCC(=O)N2CCOCC2)cc1	2	6	·	·	9
O=C(Nc1ccc2c(c1)OCO2)N1CCN(c2ncc(C(F)(F)F)cc2Cl)CC1	68*	-19	-0.55	-0.77	18
C=CCCC(=O)Nc1nc(C)c(-c2csc(Nc3cc(Cl)ccc3OC)n2)s1	33	-30	0.2	·	38
COc1ccc(-c2nc(-c3cccc(C)c3)no2)cc1OC	-1	-14	0.014	-0.16	-2
Nc1nc(SCC(=O)Nc2ccc([N+](=O)[O-])cc2)n[nH]1	-2	19	2	-0.089	-7
CC(C)=C1C2C=CC1C(C(=O)Nc1cc(C)ccc1C)C2C(=O)O (stereo not given)	-6	18	0.0041	·	3
CCOc1ccc(NC(=O)CSc2nc3ccccc3c(=O)n2CCCC(=O)N2CCCC2)cc1	-3	24	-0.3	·	11
COc1cc(/C=C2/NC(=O)N(Cc3ccccc3F)C2=O)ccc1Oc1ccc([N+](=O)[O-])cn1	80*	-5	-0.16	·	-3
Cc1ccc(-n2cc(-c3ccccc3)c3c(N4CCOCC4)ncnc32)cc1	14	2	-0.86	-1.6	71*
Cn1c(N)c(C(=O)COC(=O)C2=NNC(=O)CC2)c(=O)n(C)c1=O	·	-9	0.13	·	·
CCCCOc1ccc(C(=O)NNC(=S)NC(=O)CC)cc1	93*	1	36*	·	88
C=CCNC(=O)c1onc(CSc2ccccn2)c1C(=O)NCC=C	·	9	0.21	·	·
CC(C)(CCl)C(=O)Nc1ccnc(-c2ccncc2)n1	2	-6	-0.087	2	-9
O=C(O)CCCN1C(=O)/C(=C/c2ccncc2)SC1=S	·	-7	-2.2	-2.1	·
COc1ccc(S(=O)(=O)N2CCC(C(=O)N3CCC(C(N)=O)CC3)CC2)cc1Cl	-2	-12	-0.31	-0.072	-3
O=C(CCN1C(=O)C2C3C=CC(C3)C2C1=O)NCCN1CCCc2ccccc21 (stereo not given)	-1	-5	-0.037	·	22
CS(=O)(=O)N(CC(=O)N1CCN(C(c2ccccc2)c2ccccc2)CC1)C1CCCCC1	92*	0	·	-2.7	12
O=C(Nc1ccc(F)cc1F)N1CCN(CCc2ccccc2)CC1	·	-16	-0.27	-1.3	·
Cc1nc2ccccn2c1C(=O)N/N=C/c1ccc([N+](=O)[O-])o1	100*	-75	1.2	·	-5
Cn1cccc1/C=N/n1c(-c2ccc(Cl)cc2Cl)n[nH]c1=S	-8	-1	·	·	71*
COc1ccc(CCN(C(=O)C(F)(F)F)C(C(=O)NC2CCCCC2)c2ccc(C)s2)cc1 (stereo not given)	68*	-29	·	0.25	3
COC(=O)/C(=C1/Oc2cc(C)oc(=O)c2S1)C(F)(F)F	49	0	-0.77	-1.1	27
O=C(CSc1cccc[n+]1[O-])NC(=O)c1ccc(OC(F)F)cc1	-15	4	0.12	-0.88	-22
COc1ccc(C(=O)Nc2ccccc2C(=O)N/N=C/c2cccc3ccccc23)cc1	26	-100	-0.64	0.98	68*
NC(=S)N/N=C/c1ccccc1OCCSc1ccc(Cl)cc1	100*	37	1.6	-0.081	64*
CCOC(=O)c1ccc(NC(=S)N(CCCN2CCCC(C)C2)Cc2cccs2)cc1 (stereo not given)	97*	8	0.31	0.56	-1
